# Measured values: PubChem BioAssay (NCI)
# Several values for one entry are separate records, joined by “and”; a condition that tells them apart may be missing. Equal entries are not always repeated. Compounds without any hit were thinned out: in the full panel of roughly 83,000, 20% have a hit.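 Single-dose data. Exposure time 48 hours. Values below 10 considered active.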 Activity calls are given as the source filed them.
# Experiments:
# Experiment in all cases: NCI-60 one-dose screen, 48 h (100 = growth as untreated, 0 = no growth, -100 = all killed)
# SR leukemia = test system: SR leukemia
# RPMI-8226 leukemia = test system: RPMI-8226 leukemia
# OVCAR-8 ovarian = test system: OVCAR-8 ovarian
# OVCAR-5 ovarian = test system: OVCAR-5 ovarian
# OVCAR-4 ovarian = test system: OVCAR-4 ovarian
# SK-OV-3 ovarian = test system: SK-OV-3 ovarian
# IGROV1 ovarian = test system: IGROV1 ovarian
# OVCAR-3 ovarian = test system: OVCAR-3 ovarian
# HS 578T breast = test system: HS 578T breast
# NCI/ADR-RES ovarian = test system: NCI/ADR-RES ovarian
structure (smiles),measurement,setting,value
CC(C)Oc1ccc2cc(-c3nn(CC4CCNCC4)c4ncnc(N)c34)ccc2c1,growth,SR leukemia; 10 µM unless noted,18.3% (inactive) and -42.2% (active)
same,growth,RPMI-8226 leukemia; 10 µM unless noted,46.6% (inactive) and -53.2% (active)
same,growth,OVCAR-8 ovarian; 10 µM unless noted,90.8% (inactive) and 38.9% (inactive)
same,growth,OVCAR-5 ovarian; 10 µM unless noted,80.1% (inactive) and 40.2% (inactive)
same,growth,OVCAR-4 ovarian; 10 µM unless noted,100% (inactive) and 30.9% (inactive)
same,growth,SK-OV-3 ovarian; 10 µM unless noted,75.8% (inactive) and 13.3% (inactive)
same,growth,IGROV1 ovarian; 10 µM unless noted,92.1% (inactive) and 42.4% (inactive)
same,growth,OVCAR-3 ovarian; 10 µM unless noted,92.2% (inactive) and 33.9% (inactive)
same,growth,HS 578T breast; 10 µM unless noted,75.7% (inactive) and -8.78% (active)
Cc1[nH]c(-c2nc3ccccc3[nH]2)c(C)c1C(=O)NC(C)C1CCCCC1 (stereo not drawn),growth,SR leukemia; 10 µM,69% (inactive)
same,growth,SR leukemia; 100 µM,-44.3% (active)
same,growth,RPMI-8226 leukemia; 10 µM unless noted,-65.3% [100 µM] (active)
same,growth,OVCAR-8 ovarian; 10 µM,96.9% (inactive)
same,growth,OVCAR-8 ovarian; 100 µM,-61.5% (active)
same,growth,OVCAR-5 ovarian; 10 µM,94% (inactive)
same,growth,OVCAR-5 ovarian; 100 µM,-95.4% (active)
same,growth,OVCAR-4 ovarian; 10 µM,92.1% (inactive)
same,growth,OVCAR-4 ovarian; 100 µM,-84.1% (active)
same,growth,SK-OV-3 ovarian; 10 µM unless noted,-77.6% [100 µM] (active)
same,growth,IGROV1 ovarian; 10 µM,90.9% (inactive)
same,growth,IGROV1 ovarian; 100 µM,-67.8% (active)
same,growth,OVCAR-3 ovarian; 10 µM,90% (inactive)
same,growth,OVCAR-3 ovarian; 100 µM,-86.9% (active)
same,growth,HS 578T breast; 10 µM,82.8% (inactive)
same,growth,HS 578T breast; 100 µM,-39% (active)
same,growth,NCI/ADR-RES ovarian; 10 µM,85.5% (inactive)
same,growth,NCI/ADR-RES ovarian; 100 µM,-79.7% (active)
CCCCCn1sc(=O)n(Cc2ccc(CNC(=O)C(C)c3ccc(CC(C)C)cc3)cc2)c1=O (stereo not drawn),growth,SR leukemia; 10 µM unless noted,104% (inactive) and 1.27% (active)
same,growth,RPMI-8226 leukemia; 10 µM unless noted,99.7% (inactive) and -24.6% (active)
same,growth,OVCAR-8 ovarian; 10 µM unless noted,92.5% (inactive) and -15% (active)
same,growth,OVCAR-5 ovarian; 10 µM unless noted,103% (inactive) and -53.7% (active)
same,growth,OVCAR-4 ovarian; 10 µM unless noted,90% (inactive) and -47.6% (active)
same,growth,SK-OV-3 ovarian; 10 µM unless noted,97.1% (inactive) and 70.2% (inactive)
same,growth,IGROV1 ovarian; 10 µM unless noted,106% (inactive) and -83.2% (active)
same,growth,OVCAR-3 ovarian; 10 µM unless noted,102% (inactive) and -75.4% (active)
same,growth,HS 578T breast; 10 µM unless noted,98.4% (inactive) and -7.35% (active)
CCOC(=O)Nc1ccc2c(c1)/C(=N\NC(N)=S)c1ccccc1-2,growth,SR leukemia; 10 µM unless noted,47.2% (inactive) and 34.7% (inactive)
same,growth,RPMI-8226 leukemia; 10 µM unless noted,22.3% (inactive)
same,growth,OVCAR-8 ovarian; 10 µM unless noted,34.6% (inactive) and 55.5% (inactive)
same,growth,OVCAR-5 ovarian; 10 µM unless noted,105% (inactive) and 92% (inactive)
same,growth,OVCAR-4 ovarian; 10 µM unless noted,61% (inactive) and 77.1% (inactive)
same,growth,SK-OV-3 ovarian; 10 µM unless noted,96.5% (inactive) and 93.2% (inactive)
same,growth,IGROV1 ovarian; 10 µM unless noted,93.5% (inactive) and 103% (inactive)
same,growth,OVCAR-3 ovarian; 10 µM unless noted,48% (inactive) and 83.4% (inactive)
same,growth,HS 578T breast; 10 µM unless noted,69.9% (inactive) and 92.9% (inactive)
CC(CN=Cc1ccccc1O)N=Cc1ccccc1O (stereo not drawn),growth,SR leukemia; 10 µM unless noted,100% (inactive)
same,growth,RPMI-8226 leukemia; 10 µM unless noted,-6.87% (active) and 94% (inactive)
same,growth,OVCAR-8 ovarian; 10 µM unless noted,106% (inactive) and 108% (inactive)
same,growth,OVCAR-5 ovarian; 10 µM unless noted,104% (inactive) and 95.5% (inactive)
same,growth,OVCAR-4 ovarian; 10 µM unless noted,109% (inactive) and 103% (inactive)
same,growth,SK-OV-3 ovarian; 10 µM unless noted,104% (inactive) and 86.4% (inactive)
same,growth,IGROV1 ovarian; 10 µM unless noted,-14.8% (active) and 112% (inactive)
same,growth,OVCAR-3 ovarian; 10 µM unless noted,97.4% (inactive) and 112% (inactive)
same,growth,HS 578T breast; 10 µM unless noted,90.7% (inactive)
O=C(Nc1cccc(-n2ccc3c(NC(=O)c4ccccc4)nccc32)c1)c1ccc(Cl)c(C(F)(F)F)c1,growth,SR leukemia; 10 µM unless noted,-21.7% (active) and 4.99% (active)
same,growth,RPMI-8226 leukemia; 10 µM unless noted,-47.6% (active) and 32.3% (inactive)
same,growth,OVCAR-8 ovarian; 10 µM unless noted,44.6% (inactive)
same,growth,OVCAR-5 ovarian; 10 µM unless noted,16.2% (inactive) and 76.5% (inactive)
same,growth,OVCAR-4 ovarian; 10 µM unless noted,6.88% (active) and 70.1% (inactive)
same,growth,SK-OV-3 ovarian; 10 µM unless noted,11.8% (inactive) and 70.6% (inactive)
same,growth,IGROV1 ovarian; 10 µM unless noted,4.27% (active) and 56.4% (inactive)
same,growth,OVCAR-3 ovarian; 10 µM unless noted,-86.6% (active) and 51.6% (inactive)
same,growth,HS 578T breast; 10 µM unless noted,90.1% (inactive)
CC1(C)OB(c2ccc(Cn3cc(F)c(=O)[nH]c3=O)cc2)OC1(C)C,growth,SR leukemia; 10 µM,106% (inactive)
same,growth,SR leukemia; 50 µM,39.5% (inactive)
same,growth,RPMI-8226 leukemia; 10 µM,107% (inactive)
same,growth,RPMI-8226 leukemia; 50 µM,68.1% (inactive)
same,growth,OVCAR-8 ovarian; 10 µM,106% (inactive)
same,growth,OVCAR-8 ovarian; 50 µM,75.1% (inactive)
same,growth,OVCAR-4 ovarian; 10 µM,111% (inactive)
same,growth,OVCAR-4 ovarian; 50 µM,69.9% (inactive)
same,growth,SK-OV-3 ovarian; 10 µM,114% (inactive)
same,growth,SK-OV-3 ovarian; 50 µM,69% (inactive)
same,growth,IGROV1 ovarian; 10 µM,98.8% (inactive)
same,growth,IGROV1 ovarian; 50 µM,44.1% (inactive)
same,growth,OVCAR-3 ovarian; 10 µM,104% (inactive)
same,growth,OVCAR-3 ovarian; 50 µM,4.62% (active)
same,growth,HS 578T breast; 10 µM,100% (inactive)
same,growth,HS 578T breast; 50 µM,37% (inactive)
CCNC(=O)Nc1ccc(-c2nc3c(c(N4CCOC[C@@H]4C)n2)CCN(C2COC2)C3)cc1,growth,SR leukemia; 10 µM unless noted,47.9% (inactive) and 11.8% (inactive)
same,growth,RPMI-8226 leukemia; 10 µM unless noted,23.3% (inactive) and 6.21% (active)
same,growth,OVCAR-8 ovarian; 10 µM unless noted,48% (inactive) and 0.436% (active)
same,growth,OVCAR-5 ovarian; 10 µM unless noted,46.7% (inactive) and 23.1% (inactive)
same,growth,OVCAR-4 ovarian; 10 µM unless noted,23.1% (inactive) and -13% (active)
same,growth,SK-OV-3 ovarian; 10 µM unless noted,13.9% (inactive) and -35% (active)
same,growth,IGROV1 ovarian; 10 µM unless noted,15.2% (inactive) and -12.9% (active)
same,growth,OVCAR-3 ovarian; 10 µM unless noted,40.4% (inactive) and 16% (inactive)
same,growth,HS 578T breast; 10 µM unless noted,1.21% (active)
